Data: publication PMC4336329 (PLoS ONE, 2015)
The whole screen tested about 310,000 compounds, of which about 14,000 (4.5%) showed an effect of 50% or more. The effect is printed as a negative number. Only a selection was taken, and strong results are over-represented in it overall.

Target: human ether-à-go-go-related gene (hERG) potassium channel (human, UniProt Q12809)
Assay: primary screen, population patch clamp on CHO cells stably expressing hERG; higher = less effect of the substance
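Also: peak tail current of the secondary pulse compared with the same well before compound.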

Sequence of human ether-à-go-go-related gene (hERG) potassium channel (Q12809 whole entry, looked up): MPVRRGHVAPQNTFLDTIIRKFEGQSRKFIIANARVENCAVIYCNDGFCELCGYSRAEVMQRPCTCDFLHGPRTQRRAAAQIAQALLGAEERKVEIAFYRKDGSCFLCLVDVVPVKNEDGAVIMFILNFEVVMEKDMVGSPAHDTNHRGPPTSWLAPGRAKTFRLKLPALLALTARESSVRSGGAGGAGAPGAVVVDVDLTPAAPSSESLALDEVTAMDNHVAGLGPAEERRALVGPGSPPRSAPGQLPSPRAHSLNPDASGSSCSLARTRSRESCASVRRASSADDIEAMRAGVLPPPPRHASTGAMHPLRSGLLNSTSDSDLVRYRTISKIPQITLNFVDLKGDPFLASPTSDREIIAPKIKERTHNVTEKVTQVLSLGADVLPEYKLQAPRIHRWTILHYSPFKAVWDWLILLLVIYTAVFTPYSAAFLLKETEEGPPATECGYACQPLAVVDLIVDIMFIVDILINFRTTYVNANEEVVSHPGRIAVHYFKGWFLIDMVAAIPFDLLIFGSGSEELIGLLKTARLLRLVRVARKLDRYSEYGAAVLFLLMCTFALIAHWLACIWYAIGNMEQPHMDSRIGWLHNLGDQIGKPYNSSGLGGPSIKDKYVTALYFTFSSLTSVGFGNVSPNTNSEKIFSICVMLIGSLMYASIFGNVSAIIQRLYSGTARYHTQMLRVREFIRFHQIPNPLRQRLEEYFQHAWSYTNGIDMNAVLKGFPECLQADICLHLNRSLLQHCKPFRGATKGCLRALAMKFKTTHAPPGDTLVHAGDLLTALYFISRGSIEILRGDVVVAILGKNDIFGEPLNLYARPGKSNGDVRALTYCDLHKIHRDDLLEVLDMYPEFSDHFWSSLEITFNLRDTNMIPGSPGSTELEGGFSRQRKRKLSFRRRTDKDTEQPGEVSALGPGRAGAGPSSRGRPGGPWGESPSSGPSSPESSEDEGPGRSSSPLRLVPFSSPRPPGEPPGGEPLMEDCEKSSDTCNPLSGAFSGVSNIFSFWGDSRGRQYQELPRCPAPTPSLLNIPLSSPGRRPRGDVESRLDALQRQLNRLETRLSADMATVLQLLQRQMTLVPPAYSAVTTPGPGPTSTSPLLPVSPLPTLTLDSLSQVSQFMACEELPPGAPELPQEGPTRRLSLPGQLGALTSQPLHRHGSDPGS

Row | SMILES | hERG current change (%, negative = inhibition) at 10uM [%]
1 | CC1CCN(c2ccc3nnc(CCC(=O)N4CCCCC4)n3n2)CC1 | -3.14
2 | CCn1c(CNc2ccc(F)cc2)nnc1SCC(=O)Nc1ccccc1OC | -30.2
3 | CCOC(=O)CSc1nc2ccccc2c(=O)n1Cc1ccco1 | -18.1
4 | CN1CCc2c(c3ccccc3n2Cc2ccccc2)C1.Cl | -71.2
5 | C=CCn1c(SCC(=O)Nc2ccc(O)cc2)nc2sc(CC)cc2c1=O | -62.5
6 | O=C(NCCN1CCOCC1)c1cc2cc([N+](=O)[O-])ccc2s1 | -63.3
7 | CN(Cc1c(O)ccc2c1oc(=O)c1ccccc12)C1CCCCC1 | -42.8
8 | O=C(c1ccco1)N1CCN(C(=O)c2cc3ccccc3oc2=O)CC1 | -13.2
9 | CCCCOc1cc(C)nc(NCc2ccccc2)n1 | 5.5
10 | CCCCCNCC(=O)Nc1cc(C(F)(F)F)ccc1OCCOC | -34.2
11 | COc1ccc(/C(N)=N/OC(=O)c2ccc(OC)c([N+](=O)[O-])c2)cc1OC | -65
12 | NS(=O)(=O)c1ccc(CCNC(=O)C2CCCN(S(=O)(=O)c3cccnc3)C2)cc1 (centres unmarked) | -4.22
13 | COc1cc(CNCCNC(=O)c2nonc2N)ccc1OCc1ccc(Cl)cc1.Cl | -74.4
14 | CCN1CCCC1CNC(=O)Cn1cnc2sc(C)c(S(=O)(=O)N3CCC(C)CC3)c2c1=O (centres unmarked) | -14.5
15 | COc1ccc(OC)c(-n2c(SCC(C)=O)nnc2-c2cccc(S(=O)(=O)N(C)C)c2)c1 | -16.9
16 | COc1ccc(NC(=O)CN(C2CCCCC2)S(C)(=O)=O)cc1Cl | -18.4
17 | O=C(NC1CCCC1)C(c1ccncc1)N(C(=O)c1ccco1)c1ccc(Cl)cc1 (centres unmarked) | -4.59
18 | CCOC(=O)c1[nH]cnc1C(=O)Nc1ccccc1OC | -2.79
19 | CC1=C(C)NC(=S)SC1 | 13.9
20 | O=C(COC(=O)C1CCN(S(=O)(=O)c2ccccc2C(F)(F)F)CC1)NCc1ccc(F)cc1 | -8.33
21 | CC1CCN(CCc2nc3cc(NC(=O)C(C)C)ccc3n2C)CC1 | -0.549
22 | CCOC(=O)c1c(CC(C)C)csc1NC(C)=O | -2.62
23 | O=C(NC1CCCC1)C(c1ccncc1)N(CCCN1CCOCC1)C(=O)c1ccc(-c2ccccc2)[nH]1 (centres unmarked) | -61.1

Row | SMILES | hERG current change (%, negative = inhibition) at 10uM [%]
24 | O=C(O)c1cc(C(F)(F)F)nc2ccccc12 | 3.92
25 | CCCCNc1nc(CC)c2c(c1C#N)CCCC2 | 8.24
26 | O=C(c1ccc(CS(=O)c2ccccc2Cl)o1)N1CCN(c2ccccc2)CC1 (centres unmarked) | -38.2
27 | C=CCNC(=O)CC1C(=O)NCCN1Cc1ccc(-c2ccccc2)cc1 (centres unmarked) | -7.59
28 | O=C(CCCc1ccccc1)c1ccccc1 | 18.5
29 | Cc1c(C(=O)N2CCOCC2)[nH]c2ccc(OCc3ccccc3)cc12 | -13.2
30 | CCC(C)NC(=S)Nc1ccc(C(=O)OC)cc1 (centres unmarked) | 15
31 | Cc1ccc(S(=O)(=O)N2CCN(CC(=O)N/N=C\c3ccc(O)c(O)c3)CC2)cc1 | -8.76
32 | COC(=O)N1N=C(c2ccc(Br)cc2)CC1(O)C(F)(F)F (centres unmarked) | -1.71
33 | O=C1Nc2ccc(Br)cc2C(c2ccccc2)=NC1O (centres unmarked) | 13.1
34 | CC(C)n1c(-c2ccco2)csc1=Nc1cccnc1 | -10.3
35 | CCCCN1C(=O)c2ccc(C(=O)Nc3ccc(S(=O)(=O)N(C)C)cc3)cc2C1=O | -0.448
36 | O=C(NCCc1ccccn1)c1ccc(OC(F)F)cc1 | -24.7
37 | O=C(c1ccc2c(c1)N(Cc1ccccc1)CCS2)N1CCOCC1 | -29.7
38 | CC(C)N(C(=O)CN1CCN(C(=O)C2COc3ccccc3O2)CC1)C(C)C (centres unmarked) | -0.817
39 | Cc1nn(C(=O)c2ccco2)c(C)c1Sc1ccc([N+](=O)[O-])cc1 | 20.8
40 | COc1ccc(C2C(C(=O)c3cccs3)=C(O)C(=O)N2c2nnc(C)s2)cc1OC (centres unmarked) | 1.32
41 | O=C(COc1ccc(Cl)cc1)Nc1c(-c2cccs2)nc2ccccn12 | -14.4
42 | O=C(Cn1nc(C(F)F)cc1C(F)F)N/N=C/c1ccc2c(c1)OCO2 | 24.7
43 | COc1ccc(C2(C)NC(=O)N(CC(=O)Nc3ccc(C)cc3Br)C2=O)cc1OC (centres unmarked) | 1.02
44 | NC(=O)C1CCN(C(=O)COc2ccc3ccccc3c2)CC1 | 18.2
45 | O=C(Nc1ccc(C(=O)N2CCCCC2)cc1)c1ccc(Br)cc1 | 3.55
46 | O=C(Nc1ccccc1C(=O)Nc1ccccn1)c1cccc([N+](=O)[O-])c1 | -58.2

Row | SMILES | hERG current change (%, negative = inhibition) at 10uM [%]
47 | Cc1cc(NC(=O)COC(=O)c2n[nH]c3ccccc23)no1 | 8.9
48 | CN(C)C(CNC(=O)c1cccs1)c1ccco1 (centres unmarked) | 0.144
49 | C/C(=N\NC(=O)c1nc2ccccn2c1C)c1ccc2c(c1)OCO2 | -18.5
50 | O=C(CN1C(=O)c2cccnc2Oc2ccc(Cl)cc21)NC1CCCCC1 | -13.1
51 | CCC(C)CCN1C(N(C)C)=NC[C@@H]1C (some centres unmarked) | 15.3
52 | CCOC(=O)C1(CCOc2ccccc2)CCN(Cc2ccc(OC)c(O)c2)CC1 | -82.2
53 | O=C(CCN1C(=O)c2ccccc2C1=O)N1CCN(Cc2ccc(Cl)cc2Cl)CC1 | -53.4
54 | CN1CCN(C2CCCCC2NS(=O)(=O)c2ccc(Cl)cc2)CC1 (centres unmarked) | -29.8
55 | O=C(NCCCn1ccnc1)c1cccc(Cl)c1 | 0.459
56 | COCc1cc(CN2CCCC(C(=O)c3cccc(C(F)(F)F)c3)C2)ccc1OC (centres unmarked) | -63.1
57 | CC1(C)O[C@@H]2CC3C4C[C@H](F)C5=CC(=O)C=CC5(C)C4C(O)CC3(C)[C@]2(C(=O)CO)O1 (some centres unmarked) | 1.68
58 | COc1ccc(OCC(=O)Nc2c(C(=O)N3CCC(N4CCCCC4)CC3)oc3ccccc23)cc1 | -87.7
59 | O=C(COC(=O)CCSc1ccccc1Cl)NCc1ccco1 | 6.44
60 | Cc1ccc(S(=O)(=O)N2CCOCC2)cc1NC(=O)Cn1ccsc1=N.Cl | -5.64
61 | CCOC(=O)N1CCN(C(=O)/C(=C/c2ccccc2OC)NC(=O)c2ccccc2)CC1 | -37.9
62 | CN(C)CCCN1c2ccccc2Sc2ccccc21.Cl | -28.1
63 | CC(C)c1ccc(C(=O)NCCCN(C)C)cc1 | -17.1
64 | CC(C)(C)N1[C@@H](CC(=O)O)c2cc(C(F)(F)F)ccc2S1(=O)=O | 11.2
65 | N#Cc1cccc(NC(=O)COc2ccc(-n3ccnc3)cc2)c1 | -67.5
66 | CCOc1ccc(S(=O)(=O)/N=C(\N)c2ccccc2)cc1 | -7.03
67 | CCOCCCNc1ncnc2c1nc1n2CCCC1 | 17.2
68 | COc1cc(NC(=O)CN2CCN(S(=O)(=O)c3ccc(C(C)C)cc3)CC2)cc(OC)c1 | -11.5
69 | CN(CCCC(=O)NCCc1ccccc1)S(=O)(=O)c1ccc([N+](=O)[O-])cc1 | -37.6

Row | SMILES | hERG current change (%, negative = inhibition) at 10uM [%]
70 | COc1ccc(SCC(=O)Nc2ccc(N3CCN(C)CC3)c(F)c2)cc1 | -49.7
71 | COc1ccc(CCN(C)C/C=C/c2ccccc2[N+](=O)[O-])cc1OC | -70.8
72 | Cn1c(SCc2cnc(-c3ccccc3)s2)nnc1C1COc2ccccc2O1 (centres unmarked) | -1.06
73 | CC(CN1C(C)CCCC1C)OC(=O)c1ccc(Cl)cc1 (centres unmarked) | -44.8
74 | O=C(CCC(=O)N1CCOc2ccccc21)N1CCN(c2ccccc2)CC1 | -70
75 | CC1CCCN(C(=O)CSc2nnc(-c3ccncc3)n2C)C1 (centres unmarked) | 45.9
76 | O=C(COc1ccc(Br)cc1Br)NC(=O)NC1CCCC1 | 22.3
77 | c1coc(-c2nc3ccccc3nc2-c2ccco2)c1 | -4.79
78 | CCOC(=O)c1[nH]cnc1C(=O)O | -2.12
79 | Cc1ccc(C2=NCCn3c2c2ccc([N+](=O)[O-])cc2[n+]3[O-])cc1 | -7.51
80 | CCOC(=O)CNc1c(-c2ccc(OC)cc2)nc2ccc(Cl)cn12 | -73.5
81 | Cc1c(CN2CCC(CO)(Cc3cccc(C(F)(F)F)c3)CC2)c2ccccc2n1C | -47.2
82 | Cc1cc(NC(=O)Cn2nnc3sc4c(c3c2=O)CCCC4)no1 | 9.97
83 | O=C1C[C@H](NC(=O)OCc2ccccc2)CO1 | 6.32
84 | Oc1c(Br)cc(Br)cc1CN1CCN(Cc2ccccc2)CC1 | -3.14
85 | CCN1CCN(c2ccc(S(=O)(=O)N3CCCCC3)cc2NC(=O)COc2cc(C)ccc2Cl)CC1 | -14.1
86 | Cc1ccc(OCCCCN2CCc3ccccc3C2)cc1.Cl | -34.9
87 | O=S(=O)(Cc1ccccc1)NCCc1cccc(Cl)c1 | -5.57
88 | Cl.O=C(NC(=S)NC1CCN(Cc2ccccc2)CC1)c1ccc(F)cc1 | -72.3
89 | CCOc1c(Cl)cc(C(=O)NCCN2CCCCC2)cc1Cl | -58.6
